The first assay relates to RARg homodimer (NR concentration 270 nM). Kind of assay: PBM binding z-score (relative to random genomic background probes); higher = stronger binding; sequences stand for … in GC…GCGATTGACAGCGTAGAATGAAGG
In short, it runs like this:
(§1)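 On custom Agilent 4×180K arrays, double-stranded probes with 34-nt variable regions carried direct-repeat seeds, single-nucleotide variants, half-site ablations or random human genomic background. Ligand-free nuclear receptor dimers were applied for 1 h, and binding was read with antibodies against each partner (one per run). Binding z-scores come from regression-normalized fluorescence, with the random background probes as reference.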
For the sequence GCGACTGGGGCAAAGCAGGTTACCATGAGGTTGG, the PBM binding z-score amounted to 0.674.

In turn, GCTAGTTGGTCACTAAAAGGTCACACACCGGTCG displayed a PBM binding z-score of 5.45.

In the case of ATCTCTAGGTAACAAGTGCAGTGAAAGAGAGGAC, the PBM binding z-score was 0.624.

CCTACTGGGCCATCTGGTCATTGATATCAACGTT displayed a PBM binding z-score of 0.419.

ATCTCTAGGTAAAAGTTCAGTGGATCCCGAGGAT had a PBM binding z-score of 2.08.

CGTCAAAGTTCAACTAAAGTAACGTAAAGCACGC came in with a PBM binding z-score of 6.97.

Sequence ACTAGCAGGCCAAGTTTGGGTGACTCAAACAAAG gave a PBM binding z-score of -0.216.

Sequence CCTGCTAGGTCATGGTCAGCAAATCTACAGTATG registered a PBM binding z-score of 4.6.

In turn, ACAGACAGGTGATGCAGGTAACTCAGGCTATCAT had a PBM binding z-score of 0.379.

In turn, TCTGCTAGGTCAACGATGGTTAGCTAATCTGCTA registered a PBM binding z-score of 5.29.

The sequence ATCAAAAGGTCGACGAGGTGAGTATACACCGTTT came in with a PBM binding z-score of 4.08.

In the case of GCTGCTAGGTCAACTGATGGTCAGCCAAAGCTCG, the PBM binding z-score amounted to 5.1.

Turning to CGTCCAAGGTCAATGCCAGGTCAGTGAAAGCATT, the PBM binding z-score turned out to be 6.75.

In turn, GCTTACGGGTCAAAGGTTATATCATGAATAGAAT had a PBM binding z-score of 4.71.

For TCTAGGTGGTCACGGAGGTCACACACGACGGGTA, the PBM binding z-score was found to be 5.12.

As to CGTCCAATGTCAAAGGTCAGTGAAGAGATGACGG, the PBM binding z-score turned out to be 5.43.

In the case of CCTTACGGGTCACTCCAGGTTATAGGATCGGAGT, the PBM binding z-score amounted to 4.56.

In turn, GTACCAATGTGAATAGGTCGTTGATGAGTAGGCG displayed a PBM binding z-score of 0.344.

As to ACTAGCAGGCCAAGTATGGGTCACTCAAACAAAG, the PBM binding z-score amounted to 1.63.

Sequence CGTCCAAGGTCAGAGATGTCAGTGAATGCCGAGT returned a PBM binding z-score of 5.29.

In turn, GCGACTGCGGCATCAGCAGGTTACCATAACTTAA displayed a PBM binding z-score of -0.604.

TCTTGTAGCTCAATAGAGGTTAAGAAAGTGCGCT had a PBM binding z-score of 0.113.

Sequence CAGCCTAGGTCAGGGCCAGTACAGGAGGAACGTT registered a PBM binding z-score of 3.74.

Sequence TCTGACAGGTGAAGGTAACTCAGGTACGCAGTCG gave a PBM binding z-score of 0.639.

Take TCTGGTAGATCAAGCAGGTTAAGAAAGCCTGAGT: the PBM binding z-score is -0.211.

Consider ATACCAAGGTGATCGTGAGGTGGTTGATACTAAC, for which the PBM binding z-score is 0.258.

TCTCGGAGGACACGAAGATCAGAGCTTTCCAGAG yielded a PBM binding z-score of 1.05.

For TTACCAAGGTGAAAGGTCGTTGATGCACGCCTTG, the PBM binding z-score amounted to 2.31.

Turning to CAAACTAGGTCCCCGGAAGGTCAAAGTCCGCATG, the PBM binding z-score turned out to be 3.32.

CCTACTGGGACACGAAAGGTCATTGATTCAGTGA gave a PBM binding z-score of 4.53.

With ATACCAAGGTAATCGTGAGGTCGTTGATACTAAC, the PBM binding z-score was found to be 0.586.

CAAACTAGGTCACCGGAAGGTCAAAGTGCGCATG yielded a PBM binding z-score of 7.66.

Sequence TGTTGTAGATCAACAGGAGGTTAAGAAAGATCGA yielded a PBM binding z-score of 0.365.

For the sequence TCGAGTAGGTTAGAGGCATTCAGAATGGCGTCGA, the PBM binding z-score is -0.164.

Sequence CAGACAGGGTCAGCTAGGCCAGAGTAGGGACGGC came in with a PBM binding z-score of 4.64.

On to GCGACTGGGGCATCAGCGGGTTACCATAACTTAA, for which the PBM binding z-score stood at 0.196.

CCTACTGGGCCAGGGTCATTGATCAGTCAAAGCA gave a PBM binding z-score of 2.02.

Turning to ATATGTAGGTTAGGTGGGGTCATTCAGACTAGGC, the PBM binding z-score is 3.02.

Sequence GCAGACAGGTGACACGCAGGTAACTCAGGGTGGC registered a PBM binding z-score of 0.52.

As to CCTACTGGGCCAAGAAGGTCATTGATGCCGATAA, the PBM binding z-score came out at 2.39.

A further assay deals with RXRa DBDmut IVT, anti-RXR (DBD mutation: RXRa K156A/R161A, NR concentration 90 nM). The description is as above. The method, boiled down: as §1
Consider GCGACTGGGGCAAAGCAGGTTACCATGAGGTTGG, for which the PBM binding z-score was -0.402.

As for GCTAGTTGGTCACTAAAAGGTCACACACCGGTCG, the PBM binding z-score was determined as 0.465.

In the case of ATCTCTAGGTAACAAGTGCAGTGAAAGAGAGGAC, the PBM binding z-score is -0.169.

Sequence CCTACTGGGCCATCTGGTCATTGATATCAACGTT displayed a PBM binding z-score of -0.267.

ATCTCTAGGTAAAAGTTCAGTGGATCCCGAGGAT: the PBM binding z-score amounted to 0.861.

CGTCAAAGTTCAACTAAAGTAACGTAAAGCACGC had a PBM binding z-score of 4.67.

The sequence ACTAGCAGGCCAAGTTTGGGTGACTCAAACAAAG gave a PBM binding z-score of -0.308.

In turn, CCTGCTAGGTCATGGTCAGCAAATCTACAGTATG returned a PBM binding z-score of 1.74.

ACAGACAGGTGATGCAGGTAACTCAGGCTATCAT: the PBM binding z-score is -0.176.

As for TCTGCTAGGTCAACGATGGTTAGCTAATCTGCTA, the PBM binding z-score is 1.1.

Consider ATCAAAAGGTCGACGAGGTGAGTATACACCGTTT, for which the PBM binding z-score came out at 1.52.

GCTGCTAGGTCAACTGATGGTCAGCCAAAGCTCG displayed a PBM binding z-score of 1.7.

CGTCCAAGGTCAATGCCAGGTCAGTGAAAGCATT returned a PBM binding z-score of 3.86.

For the sequence GCTTACGGGTCAAAGGTTATATCATGAATAGAAT, the PBM binding z-score was 2.66.

TCTAGGTGGTCACGGAGGTCACACACGACGGGTA: the PBM binding z-score was 0.895.

In turn, CGTCCAATGTCAAAGGTCAGTGAAGAGATGACGG yielded a PBM binding z-score of 1.04.

CCTTACGGGTCACTCCAGGTTATAGGATCGGAGT yielded a PBM binding z-score of 1.45.

With GTACCAATGTGAATAGGTCGTTGATGAGTAGGCG, the PBM binding z-score was -0.108.

Turning to ACTAGCAGGCCAAGTATGGGTCACTCAAACAAAG, the PBM binding z-score is -0.279.

On to CGTCCAAGGTCAGAGATGTCAGTGAATGCCGAGT, for which the PBM binding z-score turned out to be 2.72.

Consider GCGACTGCGGCATCAGCAGGTTACCATAACTTAA, for which the PBM binding z-score is -0.332.

Sequence TCTTGTAGCTCAATAGAGGTTAAGAAAGTGCGCT had a PBM binding z-score of 0.261.

For CAGCCTAGGTCAGGGCCAGTACAGGAGGAACGTT, the PBM binding z-score is -0.352.

The sequence TCTGACAGGTGAAGGTAACTCAGGTACGCAGTCG returned a PBM binding z-score of 0.827.

As to TCTGGTAGATCAAGCAGGTTAAGAAAGCCTGAGT, the PBM binding z-score worked out at 0.0546.

Sequence ATACCAAGGTGATCGTGAGGTGGTTGATACTAAC gave a PBM binding z-score of -0.212.

On to TCTCGGAGGACACGAAGATCAGAGCTTTCCAGAG, for which the PBM binding z-score stood at 0.0261.

Sequence TTACCAAGGTGAAAGGTCGTTGATGCACGCCTTG displayed a PBM binding z-score of 0.684.

As for CAAACTAGGTCCCCGGAAGGTCAAAGTCCGCATG, the PBM binding z-score was 0.0846.

The sequence CCTACTGGGACACGAAAGGTCATTGATTCAGTGA returned a PBM binding z-score of 0.718.

ATACCAAGGTAATCGTGAGGTCGTTGATACTAAC registered a PBM binding z-score of 0.482.

In the case of CAAACTAGGTCACCGGAAGGTCAAAGTGCGCATG, the PBM binding z-score turned out to be 2.19.

TGTTGTAGATCAACAGGAGGTTAAGAAAGATCGA returned a PBM binding z-score of -0.89.

Turning to TCGAGTAGGTTAGAGGCATTCAGAATGGCGTCGA, the PBM binding z-score is -0.37.

Turning to CAGACAGGGTCAGCTAGGCCAGAGTAGGGACGGC, the PBM binding z-score came out at 1.59.

Sequence GCGACTGGGGCATCAGCGGGTTACCATAACTTAA showed a PBM binding z-score of -0.276.

Consider CCTACTGGGCCAGGGTCATTGATCAGTCAAAGCA, for which the PBM binding z-score is 0.154.

Regarding ATATGTAGGTTAGGTGGGGTCATTCAGACTAGGC, the PBM binding z-score came out at 2.19.

In turn, GCAGACAGGTGACACGCAGGTAACTCAGGGTGGC registered a PBM binding z-score of -0.855.

CCTACTGGGCCAAGAAGGTCATTGATGCCGATAA gave a PBM binding z-score of 0.188.
